In the library only some 3.2% were active in any assay of this set; here they are far more common.
Sm TGR block = inhibitors of Schistosoma mansoni thioredoxin glutathione reductase. Q962Y6. purified TGR, DTNB reduction, TNB absorbance 405 nm. Potency, µM (top dose mostly 114 µM), for inactives: at the top dose activity change, negative = inhibition, actives largely listed as inhibitors. actives 3% (n = 360,000). AID 485364; also: nearly all actives have a fitted effect of over 60% in size
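First, TGR (20 nM dispensed) and NADPH were mixed with compound. Second, a 15 min room-temperature incubation followed. Third, further NADPH and then DTNB were added to start the reaction. Finally, TNB absorbance was monitored kinetically.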
AmpC inh no detg = AmpC beta-lactamase inhibition without detergent; P00811; AmpC nitrocefin hydrolysis, absorbance 480 nm, 0.0001% Triton; Potency, µM (titrated, usually from 57.1 µM), for inactives: top-dose activity change, negative = inhibition, most hits filed as inhibitors; actives 0.52% (n = 330,000); AID 485341;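 also: plate controls were no compound for no effect and no enzyme for full effect; nearly all actives have a fitted effect of over 20% in size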
Target sequence (P00811 whole entry, looked up): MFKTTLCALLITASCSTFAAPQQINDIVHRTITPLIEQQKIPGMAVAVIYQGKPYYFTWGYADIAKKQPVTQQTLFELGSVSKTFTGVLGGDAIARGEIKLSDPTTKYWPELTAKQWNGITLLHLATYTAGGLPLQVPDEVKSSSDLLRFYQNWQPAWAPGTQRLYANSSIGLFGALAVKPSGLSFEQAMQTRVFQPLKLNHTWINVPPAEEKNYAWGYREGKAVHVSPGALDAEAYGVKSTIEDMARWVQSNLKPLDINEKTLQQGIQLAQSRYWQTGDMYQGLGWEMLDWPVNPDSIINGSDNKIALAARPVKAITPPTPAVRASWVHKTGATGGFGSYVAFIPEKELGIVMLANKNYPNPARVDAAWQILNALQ
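AmpC (5.3 nM in the dispensed reagent) in 20 mM phosphate pH 7.0 with 0.01% (detergent screen) or 0.0001% Triton X-100 was preincubated with compounds for 15 min at room temperature. Nitrocefin was then added from an 800 uM solution, and hydrolysis was followed at 480 nm.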
AmpC inh detg = AmpC beta-lactamase inhibition with detergent present | AID 485294 | P00811 | Potency, µM (highest dose often 114 µM), for inactives: at the highest dose activity change, negative = inhibition, most hits filed as inhibitors | actives 0.041% (n = 370,000) | AmpC hydrolysis of nitrocefin, absorbance 480 nm, 0.01% Triton;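 also: 0% = no-compound wells and -100% = no-enzyme wells; nearly all actives have a fitted effect of over 25% in size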
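AmpC (5.3 nM in the dispensed reagent) in 20 mM phosphate pH 7.0 with 0.01% (detergent screen) or 0.0001% Triton X-100 was preincubated with compounds for 15 min at room temperature. Nitrocefin was then added from an 800 uM solution, and hydrolysis was followed at 480 nm.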
AMA1-RON2 inh = AMA1-RON2 (P. falciparum) interaction inhibition; Potency, µM (highest dose often 58.2 µM), without a hit: at the top dose activity change, negative = inhibition, most hits filed as inhibitors; actives 0.2% (n = 360,000); AlphaScreen AMA1-biotinylated RON2 peptide binding; AID 720542;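 also: 0% = vehicle wells and -100% = peptide control; nearly all actives have a fitted effect of over 45% in size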
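AMA1 (3D7) with his tag at 25 nM final met compounds first, then biotinylated RON2 peptide at 25 nM; detection used donor plus acceptor beads, 10 µg/mL apiece, read by AlphaScreen after 30 min at room temperature.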
RE007 growth inh = less growth of the S. pombe RE007 Vpr strain. S. pombe RE007 Vpr strain, BacTiter-Glo ATP luminescence, 24 h. Potency, µM (series often up to 92.2 µM), for inactives: top-dose activity change, negative = less growth, actives largely listed as inhibitors. actives 0.21% (n = 360,000); active = well fitted falling curve with a large enough effect; inconclusive = small, poorly fitted or top-dose-only effect; inactive = no such curve, though single readings can be large or run the other way; also: nearly all actives have a fitted effect of over 50% in size
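Fission yeast RE007 carrying one integrated HIV-1 vpr copy, seeded at OD 0.01 in PMG+AL medium with 23 nL pinned compound. Grown 24 h at 30 degrees; viability read by BacTiter-Glo luminescence after 5 min.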
Starred values were filed as active, the others as inactive; ? = inconclusive; · = not tested or not shown; [ ] = dose if it differs, or a comment. Unless noted, calls follow the shape of the dose curve; as a rule, active = well fitted curve in the direction sought with a large enough effect; inconclusive = small, poorly fitted or top-dose-only effect, or another doubt; inactive = no such curve, though single readings can be large; an effect the other way counts as inactive or inconclusive. Unless noted, % is scaled to controls: 0 for no effect and ±100 for the full control effect; potency is read from the fitted curve at half-maximal effect.

SMILES | Sm TGR block | AmpC inh no detg | AmpC inh detg | AMA1-RON2 inh | RE007 growth inh
O=[N+]([O-])c1ccc(CS(=O)c2ccccc2)cc1 (stereo unspecified) | · | · | · | 4% | 12%
CCOc1ccc(C(=O)NN2C(=O)C3C4C=CC(O4)C3C2=O)cc1 (stereo unspecified) | 22µM* | -19% | 4% | 16% | -4%
O=C(CSc1nnc(-c2cccs2)n1Cc1ccco1)Nc1ccc2c(c1)OCO2 | -9% | -24% | -8% | -8% | 15%
Cc1ccc(-c2nn(-c3ccccc3)cc2C2SCC(=O)N2Cc2ccccc2)o1 (stereo unspecified) | 11µM* | -2% | -7% | -20% | 2%
CC(=O)Nc1ccc(CC(=O)Nc2ccc3c(c2)OC2(CCCC2)O3)cc1 | · | · | · | -11% | 7%
COc1ccc(N2C(=O)C3C4C=CC(c5ccccc5)(C3C2=O)C2C(=O)N(c3ccc(OC)cc3)C(=O)C42)cc1 (stereo unspecified) | · | 117% | 4% | 6% | 0%
O=c1oc2ccccc2cc1-c1nc2ccccc2o1 | 0% | -20% | -2% | 41% | ?
Cc1cc(C)n2c(Nc3ccc4c(c3)OCCO4)c(-c3ccccn3)nc2n1 | · | · | · | 8.9µM* | -14%
CCOC(=O)COn1c(=O)c(-c2ccc(F)cc2)[n+]([O-])c2ccccc21 | 89µM* | -8% | -11% | 3% | -7%
Cc1ccc(NNS(=O)(=O)c2ccc(C)cc2)cc1 | 7.9µM* | -33% | -9% | -16% | 32µM*
CC(=O)c1c(C(=O)O)[nH]c(C(=O)O)c1C | 10µM* | -16% | 0% | 10% | 4%
CC1(C)c2ccccc2N2CC(=O)NC21/C=C/c1ccco1 (stereo unspecified) | 7.9µM* | -10% | -11% | -11% | -8%
O=c1c2ccccc2nc(-c2ccc(Cl)cc2)n1CCCOc1ccccc1F | -4% | · | -4% | · | ·
CCCCc1nn2c(=O)cc(COC(=O)c3cccc(NC(=O)c4cccs4)c3)nc2s1 | -2% | · | -4% | · | ·
Cc1ccccc1S(=O)(=O)Cc1ccc(C(=O)O)o1 | -31% | -3% | -4% | -1% | 8%
O=C(CC1SC(=O)N(c2ccccc2)C1=O)Nc1ccccc1 (stereo unspecified) | ? | -21% | -4% | 46% | ?
O=C(NCCCN1CCCC1=O)c1ccc2c(c1)NC(=O)c1ccccc1S2 | 6% | -4% | ? | -1% | 8%
CC(=O)Nc1cc(Br)ccc1O | 0% | -4% | 2% | 5% | 3%
Cc1cccc(NC(=O)c2cnc3sccn3c2=O)c1 | 3% | -22% | 4% | 0% | -5%
CCOc1ccccc1-c1nc(SCC(=O)c2ccc(OC)c(Br)c2)n[nH]1 | -3% | · | 28% | · | ·
CC(C)N1CCc2c(sc(NC(=O)c3ccc(S(=O)(=O)N4CCOCC4)cc3)c2C#N)C1 | 45µM* | 10% | -8% | 1% | 11%
COc1ccc(C(=O)OCCCc2cc3ccccc3c(=O)o2)cc1 | 50µM* | -20% | -6% | 11% | 1%
CCc1nnc(NC(=O)c2nc(S(=O)(=O)Cc3ccccc3)ncc2Cl)s1 | 32µM* | -17% | 2% | 66% | 10%
COc1ccc(N2C(=O)CC(N3CCC(O)(c4ccc(Cl)cc4)CC3)C2=O)cc1 (stereo unspecified) | 50µM* | -7% | 2% | -2% | ?
Cn1c2ccccc2c2cnn(CC(=O)NCCCN3CCCCC3)c(=O)c21 | 6% | · | 18% | · | ·
SMILES | Sm TGR block | AmpC inh no detg | AmpC inh detg | AMA1-RON2 inh | RE007 growth inh
CC(=O)Nc1ccc(S(=O)(=O)N(C)CC(=O)OCC(=O)N2CCN(C(=O)c3ccco3)CC2)cc1 | 50µM* | -11% | -9% | -19% | -10%
C1CCC2(CC1)C1=C(CCCC1)Nc1nnnn12 | 45µM* | -19% | ? | 5% | 1%[3.69 µM]
CCN(C(=O)CSc1nc2ccccc2n1Cc1cc(C)ccc1C)c1ccccc1 | 1% | · | -6% | · | ·
CCOC(=O)CN1c2ccccc2NC(=O)CC1C (stereo unspecified) | 32µM* | -15% | ? | -2% | 10%
O=C(C(Cc1ccccc1)N1C(=O)C2C3C=CC(C3)C2C1=O)N1CCCCC1 (stereo unspecified) | 0% | 15% | ? | 3% | 2%
Cc1nn(-c2ccc(N3CCCC3)nn2)c(C)c1CCC(=O)Nc1ccc(F)c(Cl)c1 | -8% | · | 1% | · | ·
CC(C)=CCC/C(C)=C/CC/C(C)=C/CC/C(C)=C/CC1=C(C)C(=O)c2ccccc2C1=O | 32µM* | -21% | 1% | -8% | -5%[18.4 µM]
CCOC(=O)c1c(S(=O)(=O)NCCCc2ccco2)c(C)n(C)c1C | 28µM* | -1% | -12% | -4% | 1%
COc1ccccc1NC(=O)C1Cc2ccccc2CN1C(=O)c1ccco1 (stereo unspecified) | 32µM* | -25% | -17% | -7% | -10%
CCOc1ccc(S(=O)(=O)NCCc2csc3nc(-c4cccc(C)c4)nn23)cc1 | 9% | · | 1% | · | ·
CC(C)Nc1ccc(-c2nc(-c3ccncc3)no2)cc1[N+](=O)[O-] | -1% | · | 23% | · | ·
COc1ccc(Cn2c(C)nc([N+](=O)[O-])c2SCC(=O)O)cc1[N+](=O)[O-] | 35µM* | -4% | 7% | -12% | 14%
CC(=O)c1ccc(NC(=S)Nc2ccc(Br)c(Cl)c2)cc1 | 22µM* | -41% | -7% | 41% | 2%
CC1Cc2nc(SCC(=O)Nc3ccc4c(c3)OCO4)n(CCc3ccccc3)c(=O)c2S1 (stereo unspecified) | 0% | ? | ? | -8% | -8%
CC(CNC(=O)c1cc2cc(S(=O)(=O)N3CCCCC3)ccc2n1C)c1ccccc1 (stereo unspecified) | 5% | · | -5% | · | ·
CCC1=C/C(=C/c2sc3ccccc3[n+]2CC)CC(C)(C)C1 | 1.8µM* | 23% | -9% | 1% | -12%
CCCC(CCC)C(=O)Nc1cccc(-c2nc3cccnc3s2)c1 | 0% | · | 22% | · | ·
c1ccc(C2[C@H]3CN(CC4CCCCC4)[C@H](c4ccccc4)C34CC2(c2cccnc2)C4)cc1 (stereo partly specified) | 45µM* | 7% | -4% | -1% | -8%
Cc1csc(N=Nc2ccc(N(C)C)cc2)[n+]1[O-] | · | · | · | 14µM* | ?
OCCCc1nc2n(n1)C(c1ccccc1)C=C(c1ccc(F)cc1)N2 (stereo unspecified) | 20µM* | 45% | 3% | 12% | -13%
O=C(NCc1ccco1)c1cccc(Nc2nc3ccc(Br)cc3[nH]2)c1 | 1% | -35% | -3% | -1% | -3%
Cc1cccc(N2CCN(C(=O)Cn3cnc4sc(C)c(S(=O)(=O)N5CCN(c6ncccn6)CC5)c4c3=O)CC2C)c1 (stereo unspecified) | -4% | · | 22% | · | ·
CC1CCCCC1NC(=O)NC(=O)COC(=O)c1nccnc1N (stereo unspecified) | · | -19% | · | 12% | -6%
O=C(NCc1ccc2c(c1)OCO2)c1ccccc1Cl | · | · | · | -2% | 2%
Cc1oc2ncn(C)c(=O)c2c1C(=O)NC(C)c1ccccc1 (stereo unspecified) | -11% | · | -2% | · | ·

Screening data: PubChem BioAssay, National Center for Advancing Translational Sciences (NCATS)
